In publication PMC11006913:

Key:
Assay in all cases: PBM; 200 nM protein, PBS
Details in all cases: dsDNA, one strand shown
HESX1 [1] = target: HESX1 (Homo sapiens, UniProt Q9UBX0 95-180, R165K)
HOXB4 [2] = target: HOXB4 (Homo sapiens, UniProt P17483 148-234)
SHOX [3] = target: SHOX (Homo sapiens, UniProt O15266 103-189)
HESX1 [4] = target: HESX1 (Homo sapiens, UniProt Q9UBX0 95-180)
HOXB4 [5] = target: HOXB4 (Homo sapiens, UniProt P17483 148-234, V174I)
MSX2 [6] = target: MSX2 (Homo sapiens, UniProt P35548 130-214, R199I)
ALX3 [7] = target: ALX3 (Homo sapiens, UniProt O95076 139-225, N203Q)
SHOX [8] = target: SHOX (Homo sapiens, UniProt O15266 103-189, R173C)
ALX3 [9] = target: ALX3 (Homo sapiens, UniProt O95076 139-225)
PROP1 [10] = target: PROP1 (Homo sapiens, UniProt O75360 56-141)
HESX1 [11] = target: HESX1 (Homo sapiens, UniProt Q9UBX0 95-180, R109Q)
PROP1 [12] = target: PROP1 (Homo sapiens, UniProt O75360 56-141, R99H)
ALX3 [13] = target: ALX3 (Homo sapiens, UniProt O95076 139-225, L168Q)
HESX1 [14] = target: HESX1 (Homo sapiens, UniProt Q9UBX0 95-180, P111T)
ALX3 [15] = target: ALX3 (Homo sapiens, UniProt O95076 139-225, L168V)
PROP1 [16] = target: PROP1 (Homo sapiens, UniProt O75360 56-141, F88S)
MSX2 [17] = target: MSX2 (Homo sapiens, UniProt P35548 130-214, F161Y)
HESX1 [18] = target: HESX1 (Homo sapiens, UniProt Q9UBX0 95-180, F115L)
ALX3 [19] = target: ALX3 (Homo sapiens, UniProt O95076 139-225, N203S)
HOXA4 = HOXA4 (Homo sapiens, UniProt Q00056 201-287, R217L)
Chain of HOXA4 (Q00056 201-287 R217L): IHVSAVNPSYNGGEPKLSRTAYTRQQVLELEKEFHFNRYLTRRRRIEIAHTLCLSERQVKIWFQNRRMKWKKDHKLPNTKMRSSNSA

Chain of SHOX (Homo sapiens, UniProt O15266 103-189, R173C) (O15266 103-189 R173C): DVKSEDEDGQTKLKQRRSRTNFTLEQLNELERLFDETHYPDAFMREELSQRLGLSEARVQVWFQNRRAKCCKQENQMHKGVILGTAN
Chain of HESX1 (Homo sapiens, UniProt Q9UBX0 95-180, R165K) (Q9UBX0 95-180 R165K): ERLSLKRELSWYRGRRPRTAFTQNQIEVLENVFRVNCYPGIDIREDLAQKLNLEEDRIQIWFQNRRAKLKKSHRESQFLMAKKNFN
Chain of ALX3 (Homo sapiens, UniProt O95076 139-225) (O95076 139-225): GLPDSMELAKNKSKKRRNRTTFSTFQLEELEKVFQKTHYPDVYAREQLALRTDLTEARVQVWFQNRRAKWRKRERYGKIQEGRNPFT
Chain of PROP1 (Homo sapiens, UniProt O75360 56-141, F88S) (O75360 56-141 F88S): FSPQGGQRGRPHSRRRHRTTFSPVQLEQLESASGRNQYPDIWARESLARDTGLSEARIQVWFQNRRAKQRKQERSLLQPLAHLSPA
Chain of HESX1 (Homo sapiens, UniProt Q9UBX0 95-180) (Q9UBX0 95-180): as the sequence (Q9UBX0 95-180 R165K) above, with K71R counted along it
Chain of MSX2 (Homo sapiens, UniProt P35548 130-214, F161Y) (P35548 130-214 F161Y): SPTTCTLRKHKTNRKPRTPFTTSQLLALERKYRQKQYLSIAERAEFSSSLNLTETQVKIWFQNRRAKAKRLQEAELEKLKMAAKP
Chain of SHOX (Homo sapiens, UniProt O15266 103-189) (O15266 103-189): as the sequence (O15266 103-189 R173C) above, with C71R counted along it
Chain of HESX1 (Homo sapiens, UniProt Q9UBX0 95-180, F115L) (Q9UBX0 95-180 F115L): as the sequence (Q9UBX0 95-180 R165K) above, with F21L, K71R counted along it
Chain of HOXB4 (Homo sapiens, UniProt P17483 148-234, V174I) (P17483 148-234 V174I): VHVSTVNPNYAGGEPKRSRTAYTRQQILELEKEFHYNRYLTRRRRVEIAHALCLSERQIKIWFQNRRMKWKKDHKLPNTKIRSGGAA
Chain of HESX1 (Homo sapiens, UniProt Q9UBX0 95-180, R109Q) (Q9UBX0 95-180 R109Q): as the sequence (Q9UBX0 95-180 R165K) above, with R15Q, K71R counted along it
Chain of ALX3 (Homo sapiens, UniProt O95076 139-225, L168V) (O95076 139-225 L168V): as the sequence (O95076 139-225) above, with L30V counted along it
Chain of ALX3 (Homo sapiens, UniProt O95076 139-225, N203Q) (O95076 139-225 N203Q): as the sequence (O95076 139-225) above, with N65Q counted along it
Chain of MSX2 (Homo sapiens, UniProt P35548 130-214, R199I) (P35548 130-214 R199I): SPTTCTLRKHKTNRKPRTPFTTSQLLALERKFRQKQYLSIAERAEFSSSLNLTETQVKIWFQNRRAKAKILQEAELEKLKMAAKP
Chain of HESX1 (Homo sapiens, UniProt Q9UBX0 95-180, P111T) (Q9UBX0 95-180 P111T): as the sequence (Q9UBX0 95-180 R165K) above, with P17T, K71R counted along it
Chain of ALX3 (Homo sapiens, UniProt O95076 139-225, N203S) (O95076 139-225 N203S): as the sequence (O95076 139-225) above, with N65S counted along it
Chain of HOXB4 (Homo sapiens, UniProt P17483 148-234) (P17483 148-234): as the sequence (P17483 148-234 V174I) above, with I27V counted along it
Chain of ALX3 (Homo sapiens, UniProt O95076 139-225, L168Q) (O95076 139-225 L168Q): as the sequence (O95076 139-225) above, with L30Q counted along it
Chain of PROP1 (Homo sapiens, UniProt O75360 56-141) (O75360 56-141): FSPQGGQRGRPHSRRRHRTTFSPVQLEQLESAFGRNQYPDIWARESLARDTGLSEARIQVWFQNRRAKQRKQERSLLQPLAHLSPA
Chain of PROP1 (Homo sapiens, UniProt O75360 56-141, R99H) (O75360 56-141 R99H): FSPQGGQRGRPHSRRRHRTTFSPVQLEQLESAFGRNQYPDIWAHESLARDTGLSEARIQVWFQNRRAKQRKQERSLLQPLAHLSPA

| Sequence | binding signal (HESX1 [1]) | binding signal (HOXB4 [2]) | binding signal (SHOX [3]) | binding signal (HESX1 [4]) | binding signal (HOXB4 [5]) | binding signal (MSX2 [6]) | binding signal (ALX3 [7]) | binding signal (SHOX [8]) | binding signal (ALX3 [9]) | binding signal (PROP1 [10]) | binding signal (HESX1 [11]) | binding signal (PROP1 [12]) | binding signal (ALX3 [13]) | binding signal (HESX1 [14]) | binding signal (ALX3 [15]) | binding signal (PROP1 [16]) | binding signal (MSX2 [17]) | binding signal (HESX1 [18]) | binding signal (ALX3 [19]) | binding signal (HOXA4) |
| --- | --- | --- | --- | --- | --- | --- | --- | --- | --- | --- | --- | --- | --- | --- | --- | --- | --- | --- | --- | --- |
| AATTAGTC | 11.5 upbm affinity estimate (log intensity, higher = more binding, comparable within an allelic series) | 12.4 upbm affinity estimate (log intensity, higher = more binding, comparable within an allelic series) | 11.7 upbm affinity estimate (log intensity, higher = more binding, comparable within an allelic series) | 11.8 upbm affinity estimate (log intensity, higher = more binding, comparable within an allelic series) | 13 upbm affinity estimate (log intensity, higher = more binding, comparable within an allelic series) | 12.3 upbm affinity estimate (log intensity, higher = more binding, comparable within an allelic series) | 8.3 upbm affinity estimate (log intensity, higher = more binding, comparable within an allelic series) | 9.37 upbm affinity estimate (log intensity, higher = more binding, comparable within an allelic series) | 12.2 upbm affinity estimate (log intensity, higher = more binding, comparable within an allelic series) | 11.1 upbm affinity estimate (log intensity, higher = more binding, comparable within an allelic series) | 8.88 upbm affinity estimate (log intensity, higher = more binding, comparable within an allelic series) | 11 upbm affinity estimate (log intensity, higher = more binding, comparable within an allelic series) | 10.3 upbm affinity estimate (log intensity, higher = more binding, comparable within an allelic series) | 10.4 upbm affinity estimate (log intensity, higher = more binding, comparable within an allelic series) | 9.88 upbm affinity estimate (log intensity, higher = more binding, comparable within an allelic series) | 7.67 upbm affinity estimate (log intensity, higher = more binding, comparable within an allelic series) | 13 upbm affinity estimate (log intensity, higher = more binding, comparable within an allelic series) | 7.67 upbm affinity estimate (log intensity, higher = more binding, comparable within an allelic series) | 8.39 upbm affinity estimate (log intensity, higher = more binding, comparable within an allelic series) |  |
| ATTAATAG | 10.6 upbm affinity estimate (log intensity, higher = more binding, comparable within an allelic series) | 13 upbm affinity estimate (log intensity, higher = more binding, comparable within an allelic series) |  | 10.6 upbm affinity estimate (log intensity, higher = more binding, comparable within an allelic series) | 13.7 upbm affinity estimate (log intensity, higher = more binding, comparable within an allelic series) |  | 8.58 upbm affinity estimate (log intensity, higher = more binding, comparable within an allelic series) |  |  |  | 8.2 upbm affinity estimate (log intensity, higher = more binding, comparable within an allelic series) |  |  | 9.29 upbm affinity estimate (log intensity, higher = more binding, comparable within an allelic series) |  |  |  | 7.97 upbm affinity estimate (log intensity, higher = more binding, comparable within an allelic series) |  | 12 upbm affinity estimate (log intensity, higher = more binding, comparable within an allelic series) |
| CAATTAAC | 13.1 upbm affinity estimate (log intensity, higher = more binding, comparable within an allelic series) | 13.2 upbm affinity estimate (log intensity, higher = more binding, comparable within an allelic series) | 12.1 upbm affinity estimate (log intensity, higher = more binding, comparable within an allelic series) | 13.1 upbm affinity estimate (log intensity, higher = more binding, comparable within an allelic series) | 13.9 upbm affinity estimate (log intensity, higher = more binding, comparable within an allelic series) | 13.1 upbm affinity estimate (log intensity, higher = more binding, comparable within an allelic series) | 8.37 upbm affinity estimate (log intensity, higher = more binding, comparable within an allelic series) | 9.74 upbm affinity estimate (log intensity, higher = more binding, comparable within an allelic series) | 12.7 upbm affinity estimate (log intensity, higher = more binding, comparable within an allelic series) | 11.6 upbm affinity estimate (log intensity, higher = more binding, comparable within an allelic series) | 9.81 upbm affinity estimate (log intensity, higher = more binding, comparable within an allelic series) | 11.8 upbm affinity estimate (log intensity, higher = more binding, comparable within an allelic series) | 10.8 upbm affinity estimate (log intensity, higher = more binding, comparable within an allelic series) | 11.7 upbm affinity estimate (log intensity, higher = more binding, comparable within an allelic series) | 10.3 upbm affinity estimate (log intensity, higher = more binding, comparable within an allelic series) | 7.68 upbm affinity estimate (log intensity, higher = more binding, comparable within an allelic series) | 13.6 upbm affinity estimate (log intensity, higher = more binding, comparable within an allelic series) | 7.95 upbm affinity estimate (log intensity, higher = more binding, comparable within an allelic series) | 8.57 upbm affinity estimate (log intensity, higher = more binding, comparable within an allelic series) | 12.4 upbm affinity estimate (log intensity, higher = more binding, comparable within an allelic series) |
| ACTAATTG | 13 upbm affinity estimate (log intensity, higher = more binding, comparable within an allelic series) | 13.1 upbm affinity estimate (log intensity, higher = more binding, comparable within an allelic series) | 12.3 upbm affinity estimate (log intensity, higher = more binding, comparable within an allelic series) | 13 upbm affinity estimate (log intensity, higher = more binding, comparable within an allelic series) | 13.8 upbm affinity estimate (log intensity, higher = more binding, comparable within an allelic series) | 13.1 upbm affinity estimate (log intensity, higher = more binding, comparable within an allelic series) | 8.32 upbm affinity estimate (log intensity, higher = more binding, comparable within an allelic series) | 9.68 upbm affinity estimate (log intensity, higher = more binding, comparable within an allelic series) | 12.5 upbm affinity estimate (log intensity, higher = more binding, comparable within an allelic series) | 11.5 upbm affinity estimate (log intensity, higher = more binding, comparable within an allelic series) | 9.82 upbm affinity estimate (log intensity, higher = more binding, comparable within an allelic series) | 11.9 upbm affinity estimate (log intensity, higher = more binding, comparable within an allelic series) | 10.8 upbm affinity estimate (log intensity, higher = more binding, comparable within an allelic series) | 11.6 upbm affinity estimate (log intensity, higher = more binding, comparable within an allelic series) | 10.2 upbm affinity estimate (log intensity, higher = more binding, comparable within an allelic series) | 7.65 upbm affinity estimate (log intensity, higher = more binding, comparable within an allelic series) | 13.7 upbm affinity estimate (log intensity, higher = more binding, comparable within an allelic series) | 7.98 upbm affinity estimate (log intensity, higher = more binding, comparable within an allelic series) | 8.46 upbm affinity estimate (log intensity, higher = more binding, comparable within an allelic series) | 11.8 upbm affinity estimate (log intensity, higher = more binding, comparable within an allelic series) |
